From article PMC5540273 (PLoS ONE, 2017)

Key:
Conditions in all cases: concentration: 1 μM, replicates: in singlicate; n = 1
MKK7 = test system: MKK7
MKNK1 = test system: MKNK1
MKNK2 = test system: MKNK2
MLCK = test system: T1, MLCK
T1 construct: gene MYLK3

MLK1 = test system: T2, MLK1
T2 construct: gene MAP3K9

MLK2 = test system: MLK2
MLK3 = test system: MLK3
MRCKA = test system: MRCKA
MRCKB = test system: T3, MRCKB
T3 construct: gene CDC42BPB

MST1R = test system: MST1R
MST1 = test system: T4, MST1
T4 construct: gene STK4

MST2 = test system: T5, MST2
T5 construct: gene STK3

MST3 = test system: T6, MST3
T6 construct: gene STK24

MST4 = test system: MST4
MTOR = test system: MTOR
MUSK = test system: MUSK
MYLK2 = test system: MYLK2
MYLK4 = test system: MYLK4
MYLK = test system: MYLK
MYO3A = test system: MYO3A
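Note: KINOMEscan kinase panel screen.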

Structure (SMILES) | %Inh (MKK7) | %Inh (MKNK1) | %Inh (MKNK2) | %Inh (MLCK) | %Inh (MLK1) | %Inh (MLK2) | %Inh (MLK3) | %Inh (MRCKA) | %Inh (MRCKB) | %Inh (MST1R) | %Inh (MST1) | %Inh (MST2) | %Inh (MST3) | %Inh (MST4) | %Inh (MTOR) | %Inh (MUSK) | %Inh (MYLK2) | %Inh (MYLK4) | %Inh (MYLK) | %Inh (MYO3A)
COc1ccc(Nc2nccc(N3CCC(NC(=O)Nc4cccc(C(C)=O)c4)C3)n2)cc1 (centres unmarked) [GSK1379731] | 0% | 0% | 4% | 5% | 0% | 0% | 0% | 0% | 0% | 17% | 4% | 0% | 0% | 0% | 16% | 3% | 0% | 0% | 0% | 0%
O=C(NCCNc1ccnc(Nc2ccc(F)cc2)n1)c1cc2ccccc2s1 [GSK1379874] | 0% | 2% | 0% | 0% | 6% | 0% | 17% | 13% | 0% | 30% | 0% | 0% | 0% | 0% | 8% | 0% | 0% | 0% | 15% | 0%
O=c1cc(N2CCOCC2)nc2n(Cc3cccc(C(F)(F)F)c3)ccn12 [GSK2297543] | 0% | 0% | 0% | 0% | 0% | 14% | 19% | 0% | 0% | 12% | 10% | 0% | 9% | 0% | 4% | 3% | 0% | 2% | 18% | 19%
Cn1ccc2ncnc(Oc3ccc(NC(=O)Nc4ccncc4)c(Cl)c3)c21 | 0% | 0% | 0% | 0% | 0% | 5% | 0% | 0% | 0% | 17% | 0% | 0% | 0% | 0% | 11% | 0% | 11% | 0% | 0% | 14%
O=C(c1ccc(-c2cc(-c3c[nH]nc3-c3ccccn3)ccn2)cc1)N1CCOCC1 [GW812171] | 24% | 0% | 0% | 0% | 0% | 34% | 0% | 1% | 12% | 0% | 4% | 0% | 0% | 0% | 17% | 0% | 0% | 26% | 0% | 6%
O=C1NC(=O)C(N2CCc3ccccc32)=C1c1cccc(Cl)c1 [SB-408010] | 0% | 18% | 46% | 0% | 0% | 0% | 0% | 0% | 15% | 5% | 0% | 63% | 4% | 0% | 0% | 0% | 0% | 0% | 8% | 9%
N#Cc1ccc(-c2cc(-c3c[nH]nc3-c3ccccn3)ccn2)cc1 [GW693028] | 0% | 7% | 14% | 0% | 0% | 6% | 0% | 0% | 0% | 26% | 4% | 0% | 0% | 0% | 14% | 0% | 0% | 0% | 8% | 15%
Cc1ccc(C(=O)NCC(N)=O)cc1-n1c(C)cc(OCc2ccc(F)cc2F)c(Br)c1=O | 0% | 0% | 0% | 0% | 25% | 19% | 22% | 3% | 12% | 29% | 13% | 4% | 26% | 0% | 0% | 0% | 12% | 14% | 7% | 14%
COc1cc2c(cc1OCCN1CCN(C)CC1)ncc1c3ccc(C#N)cc3[nH]c21 | 0% | 99.4% | 99.7% | 98.8% | 0% | 0% | 20% | 10% | 0% | 7% | 0% | 30% | 36% | 0% | 38% | 0% | 72% | 75% | 26% | 0%
Fc1ccc(-c2nn3c(OCC(F)(F)F)cccc3c2-c2ccncc2)cc1 [GW514784] | 0% | 0% | 0% | 0% | 0% | 0% | 0% | 24% | 32% | 13% | 0% | 0% | 12% | 0% | 35% | 0% | 1% | 0% | 15% | 72%
